# Measured values as given in PubChem BioAssay AID2283371 (EPA ToxCast).
# Results filed as inconclusive are left out. Calls of active or inactive are those of the source. Rule for the calls: active = hit-call score of the fitted dose curve at least 0.9, where 1 is the maximum; inconclusive = response in the unintended direction; inactive = score below 0.9.
# Molecular target: rat Adenosine Transporter (Adot), Slc29a1 (gene 63997) (UniProt O54698)
# Test: NVS_TR_rAdoT: NovaScreen (NVS) Transporter Assay for rat Adenosine Transporter (Adot)
# Method: NVS_TR_rAdoT is a biochemical, single-readout assay that uses extracted gene-proteins from Rat forebrain membranes in a tissue-based cell-free assay. Measurements were taken 1 hour after chemical dosing in a 48-well plate.NVS_TR_rAdoT is one of one assay component(s) measured or calculated from the NVS_TR_rAdoT assay. It is designed to make measurements of radioligand binding, a form of binding reporter, as detected with scintillation counting signals by Filter-based radiodetection technology.Data from the assay component NVS_TR_rAdoT was analyzed into 1 assay endpoint. This assay endpoint, NVS_TR_rAdoT, was analyzed in the positive analysis fitting direction relative to DMSO as the negative control and baseline of activity. Using a type of binding reporter, loss-of-signal activity can be used to understand changes in the binding as they relate to the gene Slc29a1. Furthermore, this assay endpoint can be referred to as a primary readout, because the performed assay has only produced 1 assay endpoint. To generalize the intended target to other relatable targets, this assay endpoint is annotated to the transporter intended target family, where the subfamily is nucleoside transporter.
# Binding assays used specific radioligands (tritiated, iodinated) with non-radioactive competitive displacement ligands in agonist or antagonist protocols (as indicated) and various reference compounds and inhibitors to titrate specific binding to receptors and transporters. Most enzyme assays (CYPs, kinases, phosphatases, proteases, HDACs) used recombinant protein and specific substrates (fluorescence mostly, some colorimetric and radioactive) and inhibitors, followed by a biochemical separation of substrate and product. All assays for the biochemical HTS were initially run in duplicate at a single concentration (10 uM for CYP450 assays and 25 uM for all others). Assay-chemical combinations meeting a pre-defined threshold (e.g., 30% inhibition and other criteria defined below) were then run in singleton concentration-response format with maximum concentration of 20 uM for CYPs and 50 uM for all others. Each assay was run with positive and negative controls, and concurrent controls on every plate. The follow-up (secondary) screen tested active chemical-pairs in concentration series, as well as a few additional assays not tested in the primary screen, some selected negative inactives, and several cases re-run in the concentration series for confirmatory purposes.
# Chain of rat Adenosine Transporter (Adot), Slc29a1 (gene 63997) (O54698 whole entry, looked up): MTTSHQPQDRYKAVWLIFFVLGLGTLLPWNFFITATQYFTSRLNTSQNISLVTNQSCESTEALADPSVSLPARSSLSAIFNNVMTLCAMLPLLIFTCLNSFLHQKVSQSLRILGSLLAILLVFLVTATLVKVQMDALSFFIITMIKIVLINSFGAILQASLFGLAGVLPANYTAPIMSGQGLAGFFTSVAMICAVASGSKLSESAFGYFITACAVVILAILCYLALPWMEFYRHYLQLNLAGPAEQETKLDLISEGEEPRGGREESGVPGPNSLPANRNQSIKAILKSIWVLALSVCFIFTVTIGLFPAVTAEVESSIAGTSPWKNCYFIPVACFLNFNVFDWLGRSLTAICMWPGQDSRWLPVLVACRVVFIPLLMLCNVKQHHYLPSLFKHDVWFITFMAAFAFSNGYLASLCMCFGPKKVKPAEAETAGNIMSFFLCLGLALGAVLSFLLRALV
Structure (SMILES),outcome,AC50
Cc1oc(-c2ccccc2)nc1CCOc1cccc2c1ccn2CCC(=O)O,inactive,
CCOP(=S)(Oc1ccc([N+](=O)[O-])cc1)c1ccccc1 (configuration not stated),inactive,
O=S(=O)(O)C(F)(F)C(F)(F)C(F)(F)C(F)(F)C(F)(F)C(F)(F)C(F)(F)C(F)(F)F,inactive,
Cn1c(=O)c2c(ncn2C)n(C)c1=O,inactive,
COc1cc2c(c(OC)c1OC)-c1ccc(OC)c(=O)cc1[C@@H](NC(C)=O)CC2,inactive,
CCCCC(CC)COC(=O)c1ccc(C(=O)OCC(CC)CCCC)c(C(=O)OCC(CC)CCCC)c1 (configuration not stated),inactive,
S=C1NCCN1,inactive,
COc1ccc2cc(S(=O)(=O)N[C@H](CC(=O)N[C@H](Cc3ccc(CN4[C@H](C)CCC[C@@H]4C)cc3)C(=O)N(C)C(C)C)c3ccc4c(c3)OCO4)ccc2c1,,7.85 µM (active)
S=C(S)NCCNC(=S)S.[Mn+2].[S-]C([S-])=NCCN=C([S-])[S-].[Zn+2],inactive,
CC[C@H]1OC(=O)[C@H](C)[C@@H](O[C@H]2C[C@@](C)(OC)[C@@H](O)[C@H](C)O2)[C@H](C)[C@@H](O[C@@H]2O[C@H](C)C[C@H](N(C)C)[C@H]2O)[C@](C)(O)C[C@@H](C)C(=O)[C@H](C)[C@@H](O)[C@]1(C)O,,6.47 µM (active)
O=C(O)C(F)(F)C(F)(F)C(F)(F)C(F)(F)C(F)(F)C(F)(F)C(F)(F)F,inactive,
Oc1ccc(Cl)cc1Cl,inactive,
